Our source for the cell number values is the supplement of paper PMC7156485.

The structures appear in SMILES notation. ± gives the standard deviation of the averaged measurements.
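Further: TDF denotes transformed human dermal fibroblasts of mesenchymal origin.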

For this assay, the system named is TDF. Description: cell number relative to DMSO (% of DMSO); higher = more cells (less growth inhibition / toxicity). Particulars: concentration: 10 µM; 24 h. In outline: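 Six fields per well were imaged at ×10 after the cells were fixed in 3.7% formaldehyde and stained with a rabbit anti-H1.0 antibody, an AlexaFluor 647 secondary and DAPI. The HCC1569 and TDF cells had been plated at 800 per well in 384-well plates (RPMI, 10% FBS) and treated in triplicate with compounds at 10 µM for 24 h at 37 °C. The values are the median of replicates of H1.0 nuclear intensity or cell number, as percent of the plate control. Smoothing for positional effects was applied to HCC1569 data.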
The molecule `Cl.NCCNC(=O)c1ncsc1-c1cccc(F)c1` [Ro 41-1049 hydrochloride] had a cell number of 90.9. For `CCn1nc(C(=O)O)c(=O)c2cc3c(cc21)OCO3` [Cinoxacin] the value was 105. `CCOC(=O)CCNc1cc(N2CCc3ccccc3CC2)nc(-c2ccccn2)n1`: the cell number was 20.8. On to `CCCCCC=CCC=CCC=CCCCCCCC(=O)O` [8(Z), 11(Z), 14(Z)-Eicosatrienoic Acid], for which the cell number was determined as 101. As to `CCn1cc(C(=O)O)c(=O)c2cc(F)c(N3CCNC(C)C3)c(F)c21.Cl` (stereo not given) [Lomefloxacin hydrochloride], the cell number stood at 102. On to `CCCCCC=CCC=CC=CC=CC(SCC(NC(C)=O)C(=O)O)C(O)CCCC(=O)O` (stereo not given) [N-Acetyl-leukotriene E4], for which the cell number was 102. For `CCCn1c(=O)c2[nH]c(-c3ccc(OCC(=O)NCCN)cc3)nc2n(CCC)c1=O` [Xanthine amine congener] the value was 104; for `CCCCCC=CCC=CCC=CC=CC(O)CCCC(=O)O` (stereo not given), 103.

`CCSC(N)=Nc1ccc(C(F)(F)F)cc1.Cl` [TFPI hydrochloride]: the cell number was found to be 90.8. In the case of `CN(C)C(=O)Nc1cccc(-c2ccc(N(C)C)cc2)c1` [3-(4'-(dimethylamino)-[1,1'-biphenyl]-3-yl)-1,1-dimethylurea], the cell number turned out to be 101. For `Cl.OCC1NCC(O)C(O)C1O` (stereo not given) [1-Deoxynojirimycin hydrochloride] the value was 106. Molecule `CCCCCCCCCC(=O)O` [Decanoic acid] came in with a cell number of 95.3. For `Nc1ccc(CCNc2ncnc3c2ncn3C2OC(CO)C(O)C2O)cc1` (stereo not given) [N6-2-(4-Aminophenyl)ethyladenosine] the value was 109; for `C[N+]1(C)C2CC(OC(=O)C(O)(c3cccs3)c3cccs3)CC1C1OC12.[Br-]` (stereo not given) [Tiotropium Bromide], 97.1. As for `Cc1cc2cc3c(C)cc(=O)oc3c(C)c2o1` [4,5',8-Trimethylpsoralen], the cell number is 102. For `CC1=C(C)C(=O)C(C(CCCCCC(=O)O)c2ccccc2)=C(C)C1=O` (stereo not given) [Seratrodast] the value was 104. Regarding `CC1=c2[nH]c3c(c2CCN1)C=CC(=O)C=3.Cl.O.O`, the cell number turned out to be 89. For `CCc1nn(CCCN2CCN(c3cccc(Cl)c3)CC2)c(=O)n1CCOc1ccccc1` the value was 95; for `COc1cc2nc(N(C)CCCNC(=O)C3CCCO3)nc(N)c2cc1OC` (stereo not given) [Alfuzosin], 96.5.

`CN1CCN(C2=Nc3cc(F)ccc3Cc3ccccc32)CC1` [Fluperlapine] returned a cell number of 102. The molecule `CC(OC1OCCN(Cc2nc(=O)[nH][nH]2)C1c1ccc(F)cc1)c1cc(C(F)(F)F)cc(C(F)(F)F)c1` (stereo not given) [Aprepitant] had a cell number of 96.8.

For the molecule `OCC1OC(Oc2ccc(O)cc2)C(O)C(O)C1O` (stereo not given) [Arbutin], the cell number was determined as 101. `CC(Cc1ccccc1)(NC(=O)CN)c1ccccc1.Cl` (stereo not given) showed a cell number of 107. For `CN(Cc1cc(Br)cc(Br)c1N)C1CCCCC1` [Bromhexine] the value was 110.

As for `CC(C)NCC(O)c1ccc(O)c(O)c1.Cl` (racemic), the cell number turned out to be 94.

The molecule `COc1cc2c(cc1OC)-c1cc3ccc(OC)c(OC)c3c[n+]1CC2.[Cl-]` [Palmatine chloride] showed a cell number of 108. Consider `COc1cccc2c1C(=O)c1c(O)c3c(c(O)c1C2=O)CC(O)(C(C)=O)CC3OC1CC(N)C(O)C(C)O1` (stereo not given) [Daunorubicin], for which the cell number stood at 8.2 ± 1.4. For `CCCCCN(C)CCC(O)(P(=O)(O)O)P(=O)(O)O` [Ibandronate] the value was 100; for `CCCCCCCCCCCCC(O)C(=O)O` (stereo not given) [2-Hydroxymyristic acid], 103. For `COc1ccc(-c2cc(=O)c3c(OC)c(OC)c(OC)cc3o2)cc1OC` [Sinensetine] the value was 99.8.

In turn, `COc1cc2c(cc1OC)-c1cc(=Nc3c(C)cc(C)cc3C)n(C)c(=O)n1CC2.Cl` [Trequinsin.HCl] yielded a cell number of 107. For `O=C1Nc2ccccc2C1=C1Nc2ccccc2C1=O` [Indirubin] the value was 94.7; for `CC[N+](CC)(CC)CC(=O)Nc1c(C)cccc1C.[Br-]` [Lidocaine N-ethyl bromide quaternary salt], 108; for `O=C(NOCC1CC1)c1ccc(F)c(F)c1Nc1ccc(I)cc1Cl`, 71. For `CC(C)Cc1ccc(C(C)C(=O)NO)cc1` (stereo not given) [Ibuproxam] the value was 101.

Molecule `C#C[C@@]1(OC(C)=O)CC[C@H]2[C@@H]3CCC4=CC(=O)CC[C@@H]4[C@H]3CC[C@@]21C` [(17beta)-17-ethynyl-3-oxoestr-4-en-17-yl acetate] had a cell number of 96.8.

`CC(C)NCC(O)COc1cccc2[nH]ccc12` (stereo not drawn) [S(-)-Pindolol] gave a cell number of 107. For `O=C(O)C=CC(=O)O.c1cnc(N2CCN(Cc3ccc4c(c3)OCO4)CC2)nc1` [Piribedil maleate] the value was 116; for `CCC1(O)CC2CN(CCc3c([nH]c4ccccc34)C(C(=O)OC)(c3cc4c(cc3OC)N(C=O)C3C(O)(C(=O)OC)C(OC(C)=O)C5(CC)C=CCN6CCC43C65)C2)C1.O=S(=O)(O)O` (stereo not given) [Vincristine sulfate], 9.46 ± 1.6. Molecule `CCN1CCCC1CNC(=O)c1c(OC)ccc(I)c1O` (stereo not given) displayed a cell number of 91.
